Vif-APOBEC3G blk – blocks the Vif interaction with human APOBEC3G. Q9HC16. HeLa A3G-eYFP + Vif (tagged APOBEC3G with the HIV-1 protein that degrades it), YFP fluorescence, overnight. Potency, µM (doses to about 46.1 µM), without a hit: at the top dose activity, negative = active, most hits filed as inhibitors. 0.076% of 410,000 active. AID 602310; also: % is scaled to controls: 0 for no effect and ±100 for the full control effect; nearly all actives have a fitted effect of over 60% in size
Target sequence (Q9HC16 whole entry, looked up): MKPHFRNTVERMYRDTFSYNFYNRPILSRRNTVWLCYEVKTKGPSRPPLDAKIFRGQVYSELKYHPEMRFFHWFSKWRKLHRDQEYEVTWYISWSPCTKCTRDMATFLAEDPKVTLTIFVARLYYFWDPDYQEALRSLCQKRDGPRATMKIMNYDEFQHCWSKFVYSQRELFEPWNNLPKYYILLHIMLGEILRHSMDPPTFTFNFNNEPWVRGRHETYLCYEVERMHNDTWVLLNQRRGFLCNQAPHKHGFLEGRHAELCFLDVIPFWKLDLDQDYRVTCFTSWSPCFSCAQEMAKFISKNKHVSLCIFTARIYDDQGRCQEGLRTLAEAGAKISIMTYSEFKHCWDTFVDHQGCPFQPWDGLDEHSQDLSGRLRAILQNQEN
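Read-out is eYFP fluorescence (Ex 488/Em 500-530) from Vif-expressing HeLa A3G-eYFP cells; more signal means A3G escaped Vif-mediated degradation. Cells plated overnight, compound pinned in, incubated overnight at 37 deg C.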
Epigenetic derep – regulators of epigenetic silencing causing reporter derepression in mouse cells; Potency, µM (highest dose often 53.9 µM), inactives show at the top dose GFP activation, actives largely listed as activators; 0.2% of 280,000 active; murine LDR cells, GFP reporter derepression, 30 h; also: % of control where 0% means no effect; nearly all actives have a fitted effect of over 60% in size
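Murine LDR cells carrying a silenced, genomically integrated CMV-driven GFP reporter were exposed to compound for 30 hours at 37 C. After PBS washes, GFP-positive cells (20–120 um objects) were counted by laser-scanning microplate cytometry.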
PINK1 expr mod – changes PINK1 expression; PINK1 immunofluorescence, high-content cytometry, 24 h; Potency, µM (highest dose often 76.6 µM), without a hit: at the highest dose activation (PINK1 increase), hits mostly activators; 0.2% of 410,000 active; active = well fitted activation curve with a large enough effect; inconclusive = small, poorly fitted or top-dose-only effect; cell line not stated here; also: % of control where 0% means no effect; nearly all actives have a fitted effect of over 65% in size
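Cells are seeded, rested 12 hours, then given compound at five concentrations or DMSO for 24 hours. After fixation, blocking and antibody staining, PINK1 amount and mitochondrial localization are scored; CCCP serves as control.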
Vif-APOBEC3F blk – inhibitors of Vif-A3F interaction. 0.2% of 390,000 active. Potency, µM (titrated, usually from 46.1 µM), for the others: top-dose activity, negative = active. HeLa A3F-eYFP + Vif (tagged APOBEC3F with the HIV-1 protein that degrades it), YFP fluorescence increase; also: % of control where 0% means no effect; nearly all actives have a fitted effect of over 65% in size
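HeLa cells stably expressing A3F-eYFP plus Vif, plated and incubated overnight at 37 deg C, then exposed to compounds overnight at 37 deg C. Blocked degradation read as raised yellow fluorescence (Ex 488/Em 500-530).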
An asterisk follows results filed as active; u = inconclusive; x = no result given; ! = not confirmed by another sample; [ ] = dose if it differs, or a comment. In the library only some 0.52% were active in any assay of this set; here they are far more common. Unless noted, calls follow the shape of the dose curve; as a rule, active = well fitted curve in the direction sought with a large enough effect; inconclusive = small, poorly fitted or top-dose-only effect, or another doubt; inactive = no such curve, though single readings can be large; an effect the other way counts as inactive or inconclusive. Potency is read from the fitted curve at half-maximal effect.

SMILES	Vif-APOBEC3G blk	Epigenetic derep	PINK1 expr mod	Vif-APOBEC3F blk
N#CC1=C(S)N(c2ccccc2)C(c2ccc(-c3cccc(Cl)c3)o2)NC1=O (stereo unspecified)	-6%	4%	1%	7.1µM*
CC(=O)N1CCc2nc3sc(C(=O)c4ccc(F)cc4)c(N)c3c(C(F)(F)F)c2C1	u	u	3%	13µM*
Cc1ccn(CCC(=O)NCC2Cc3cc(Cl)cc(-c4ccc5[nH]ccc5c4)c3O2)n1 (stereo unspecified)	x	x	3%	x
COc1ccc(S[C@@H]2C[C@@H](C(=O)Nc3ccc4nccnc4c3)N(C3Cc4ccccc4C3)C2)cc1	x	x	1%	x
Cc1ccccc1CN1c2ccccc2-c2nc(SCC(=O)NCCc3ccccc3)ncc2S1(=O)=O	-2%	22µM*	3%	0%
COc1ccc(NS(=O)(=O)c2cc([N+](=O)[O-])ccc2N/N=C\c2c(C)[nH]c3ccccc23)cc1	-15%	10µM*	3%	u
CCC(C)Sc1ccc(-c2nc3cc(C)ccn3c2NC2CCCCC2)cc1 (stereo unspecified)	u	x	14µM*	11µM*
COCCn1c(=O)c(CCc2ccccc2)nc2cnc(Nc3cccc(OC)c3)nc21	x	x	27%	x
CN1/C(=C\C=C2/C(=O)Oc3ccccc3C2=O)C(C)(C)c2ccccc21	7%	14µM*	13µM*	u
COc1ccc(C(C#N)=Cc2ccc(OC)c(OC)c2)cc1	2%	x	2%	-2%
CCCCSc1c(C)c2cc3c(cc2[nH]c1=O)OCO3	-1%	4%	5.6µM*	-1%
CCOc1ccccc1N1CC(c2nc3ccccc3n2Cc2c(C)cc(C)cc2C)CC1=O (stereo unspecified)	-27%	-2%	0%	13µM*
COc1ccc(NC(=O)c2sc3nc4c(cc3c2N)CN(Cc2ccccc2)CC4)c(OC)c1	u	7.1µM*	3%	11µM*
COC(=O)c1sc(NC(=O)c2ccco2)nc1C	-10%	-6%	2%	-4%
Cc1ccc(/C=C2/NC(=O)N(Cc3ccccc3)C2=O)s1	u	25µM*	14µM*	22µM*
CCOC(=O)c1c(/N=C/N(C)C)sc(/C=N/Nc2ccccc2)c1-c1ccc(Cl)cc1	-20%	11µM*	-3%	-4%
CSc1ccccc1NC(=O)CSCc1nc2sc(C)c(C)c2c(=O)[nH]1	-9%	x	-2%	-30%
Cc1cccc(NC(=O)c2ccccc2O)c1C	4%	6%	x	0%
CCN(CC)c1ccc2cc(-c3nc(-c4ccccc4)no3)c(=O)oc2c1	-34%	14µM*	1%	u
CCOC(=O)C1=C(C)N=C2c3ccccc3C(=O)C2C1c1ccc(Cl)cc1 (stereo unspecified)	-13%	-2%	14%[38.3 µM]	-8%
O=[N+]([O-])c1ccc(O/N=[N+](\[O-])N2CCN(c3ccccc3)CC2)c([N+](=O)[O-])c1	u	x	2%	x
O=C(c1cnn2cccnc12)N1CCOc2ccc(C(O)C(c3ccccc3)c3ccccc3)cc2C1 (stereo unspecified)	x	x	1%	x
CC1=C(C(=O)Nc2ccccc2)C(c2ccc(C)cc2)N=C(Nc2nc3ccccc3o2)N1 (stereo unspecified)	u	0%	22%[38.3 µM]	10µM*
CCCCCCCn1c2c(c(=N)c3c1CCC3)CCCC2	1%	0%	11µM*	-4%
COCCN1C(=O)/C(=C/c2ccc(N3CCCC3)cc2C)SC1=S	u	2.8µM*	22µM*	u
SMILES	Vif-APOBEC3G blk	Epigenetic derep	PINK1 expr mod	Vif-APOBEC3F blk
COCc1c(C(=O)N2CCN(c3ccccc3O)CC2)cnn1-c1nccc(-c2cccs2)n1	x	x	1%	x
CCOC(=O)N1CCN(Cc2ccc3c(c2)CN(C(=O)c2cc(-c4ccccc4)no2)CCO3)CC1	x	x	-1%	x
CN(C)c1ccc(/C=C/c2ccnc3ccc([N+](=O)[O-])cc23)cc1	1%	x	0%	x
COCCn1c(=O)c(-c2cccc(C#N)c2)nc2cnc(Nc3ccccc3)nc21	x	x	25µM*	x
CCc1noc(C)c1C(=O)N1CCOc2ccc(CN3CCCC(C(=O)c4cccnc4)C3)cc2C1 (stereo unspecified)	x	x	-1%	x
CC(NC(=O)c1cc2ccccc2o1)c1ccccc1 (stereo unspecified)	0%	16µM*!	0%	-5%
CCOC(=O)/C(C(N)=NCCCO)=C(/O)c1ccccc1	0%	0%	14µM*	-4%
COCCN1CCN(C(=O)c2cnn(-c3nccc(-c4ccco4)n3)c2C(C)C)CC1	x	x	-1%	x
CC(C)(C)c1ccc(C(=O)N2CCC3(CC2)CC3C(=O)NCCc2ccccn2)cc1 (stereo unspecified)	x	x	0%	x
CCOc1ccc(NC(=O)c2sc3nc4c(cc3c2N)CN(Cc2ccccc2)CC4)cc1	-11%	16µM*	11%	u
CN(C)c1ccc(/C=C/c2ccnc3ccc4ccccc4c23)cc1	6%	x	x	x
Cc1ccc(C)c(S(=O)(=O)N2CCN(C(=O)CCNC(=O)c3ccc(Br)cc3)CC2)c1	-18%	x	0%	-4%
CCCN1C(=O)/C(=C\C=C2\N(CC)c3ccccc3C2(C)C)SC1=S	u	-6%	11%	3.5µM*
CCCCn1cc(C(=O)c2cc(Br)ccc2O)cc(C#N)c1=O	-1%	-1%	18µM*	-2%
O=C1S/C(=C/c2ccc(N3CCOCC3)o2)C(=O)N1Cc1c(F)cccc1Cl	4µM*	2.5µM*	u	u
COCCN1CCN(C(=O)c2cnn(-c3ncc4c(n3)-c3ccc(OC)cc3CC4)c2C2CC2)CC1	x	x	0%	x
COc1cccc(C2CC(c3ccccc3)=NN2S(=O)(=O)c2ccc(C)cc2)c1OC (stereo unspecified)	u	u	0%	25µM*
O=C([C@@H]1C[C@@H](Sc2nc3ccccc3[nH]2)CN1Cc1ccc(Cl)cc1)N1CCN(c2ccccc2F)CC1	x	x	1%	x
CN(c1ccccc1)S(=O)(=O)c1ccc(Cl)c(C(=O)Nc2ccc(-c3nc4ccccc4[nH]3)cc2)c1	-23%	-1%	11µM*	-1%
C/C(=N\Nc1ccc(Cl)c(C(=O)O)c1)c1ccccn1	-1%	-1%	1%	-1%
CCN(Cc1ccccc1)S(=O)(=O)c1cc(C(=O)Nc2cc(Cl)cc(Cl)c2)ccc1F	11%	1%	45µM*	0%
CC(C)NC(=O)c1cc(-c2ccc(Br)cc2)on1	3%	-1%	10µM*	-7%
COc1cc(=O)n2c(c1C(=O)NCc1ccco1)CCN(C(=O)c1c(F)ccc(F)c1F)CC2	x	x	1%	x
CC(C)(C)c1ccc(OCC(=O)Nc2ccc3c4c(cccc24)C(=O)NC3=O)cc1	4%	4%	-2%	13µM*
CCOc1ccc(CCNC(=O)C2CCC(=O)N2C2CCCCC2)cc1OCC (stereo unspecified)	1%	-2%	4µM*	-4%
SMILES	Vif-APOBEC3G blk	Epigenetic derep	PINK1 expr mod	Vif-APOBEC3F blk
N#CC(C(=O)NCCc1ccccc1)c1nc2ccccc2nc1N1CCCCC1 (stereo unspecified)	-14%	4%	5%	-19%
COc1ccccc1CCNc1ncnc2sc(C(=O)N3CCCN(C=O)CC3)c(C)c12	x	x	1%	x
COc1ccc2[nH]c3c(c2c1)CCNC3C1CC=C(C)CC1 (stereo unspecified)	u	0%	10%	3%
Cc1ncc2c(c1CNC(=O)c1ccc3c(c1)OCO3)CCN(C(=O)c1ccoc1)C2	x	x	-1%	x
CCSc1ncc(Cl)c(C(=O)Nc2sc3c(c2C(=O)NCCCOC)CCCC3)n1	1%	3.5µM*	3%	u
Cc1cc(C(=O)NCC2CCC3(CCN(Cc4ccc(-c5ccccc5)cc4)CC3)O2)n(C)n1 (stereo unspecified)	x	x	1%	x

High-throughput results (PubChem BioAssay)
